# This is a sample that favours compounds with a hit; in the whole collection about 16% have one here.
# TDP1 cell noCPT – qHTS for Inhibitors of human tyrosyl-DNA phosphodiesterase 1 (TDP1): qHTS in cells in absence of CPT | Potency, µM (titrated, usually from 46.2 µM), for inactives: at the highest dose activity change, negative = growth inhibition, actives largely listed as inhibitors | DT40 Tdp1-/- hTDP1 cells, no CPT, ATP luminescence, 48 h | AID 686978, 2013 | 420,000 tested, 15% active; also: potency is read from the fitted curve at half-maximal effect; % is scaled to controls: 0 for no effect and ±100 for the full control effect; nearly all actives have a fitted effect of over 55% in size
#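 Growth of hTDP1-complemented DT40 Tdp1-knockout cells is measured by ATP luminescence after at least 48 hr compound exposure at 37 °C, with DMSO substituting for the 20 nM CPT used in the parallel screen.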
# miR-21 act – qHTS Assay for Modulators of miRNAs and/orActivators of miR-21; HeLa miR-21 FLuc reporter, luciferase, 48 h; Potency, µM (top dose mostly 38.3 µM), inactives show at the top dose activity change, positive = activation, actives largely listed as activators; 340,000 tested, under 10 active; AID 2288, 2010;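 also: % of control where 0% means no effect; miR-21 action dims this reporter so a rising signal means less miR-21 action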
#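 HeLa cells endogenously expressing miR-21, stably carrying CMV-driven firefly luciferase with a downstream miR-21 binding site, 2000 cells/well. Titrations up to approximately 40 uM, 48 hours; luciferase luminescence read.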
# TDP1 cell CPT – qHTS for Inhibitors of human tyrosyl-DNA phosphodiesterase 1 (TDP1): qHTS in cells in presence of CPT. Potency, µM (series often up to 46.2 µM), for inactives: at the highest dose activity change, negative = growth inhibition, most hits filed as inhibitors. 420,000 tested, 12% active. AID 686979, 2013. chicken DT40 Tdp1-/-;hTDP1 cells + 20 nM CPT, ATP luminescence, 48 h; also: potency is read from the fitted curve at half-maximal effect; % is scaled to controls: 0 for no effect and ±100 for the full control effect; nearly all actives have a fitted effect of over 55% in size
#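 Chicken DT40 Tdp1-/- cells complemented with human TDP1, 400 cells/well, exposed to compounds plus 20 nM camptothecin for at least 48 h at 37 C; viability read as ATP content by CellTiter-Glo luminescence.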
# uPA generation – qHTS for Inhibitors of Cell Surface uPA Generation; cell surface uPA generation assay, qHTS; Potency, µM (series often up to 38.3 µM), for inactives: at the top dose activity change, negative = inhibition, actives largely listed as inhibitors; 330,000 tested, 0.31% active; AID 540303, 2011; active = well fitted inhibition curve with a large enough effect; inconclusive = small, poorly fitted or top-dose-only effect; inactive = no such curve, though single readings can be large or run the other way; tested in mouse RAW 264.7 cells; also: potency is read from the fitted curve at half-maximal effect; % is scaled to controls: 0 for no effect and ±100 for the full control effect; nearly all actives have a fitted effect of over 55% in size
# TDP1 inh – qHTS Assay for Inhibitors of Tyrosyl-DNA Phosphodiesterase (TDP1). Tyrosyl-DNA phosphodiesterase 1 (Homo sapiens), Q9NUW8. recombinant TDP1, AlphaScreen DNA substrate cleavage. Potency, µM (top dose mostly 130 µM), without a hit: at the highest dose activity change, negative = inhibition, hits mostly inhibitors. 350,000 tested, 0.28% active. AID 485290, 2010; also: potency is read from the fitted curve at half-maximal effect; % is scaled to controls: 0 for no effect and ±100 for the full control effect; nearly all actives have a fitted effect of over 40% in size
# Target sequence (Q9NUW8 whole entry, looked up): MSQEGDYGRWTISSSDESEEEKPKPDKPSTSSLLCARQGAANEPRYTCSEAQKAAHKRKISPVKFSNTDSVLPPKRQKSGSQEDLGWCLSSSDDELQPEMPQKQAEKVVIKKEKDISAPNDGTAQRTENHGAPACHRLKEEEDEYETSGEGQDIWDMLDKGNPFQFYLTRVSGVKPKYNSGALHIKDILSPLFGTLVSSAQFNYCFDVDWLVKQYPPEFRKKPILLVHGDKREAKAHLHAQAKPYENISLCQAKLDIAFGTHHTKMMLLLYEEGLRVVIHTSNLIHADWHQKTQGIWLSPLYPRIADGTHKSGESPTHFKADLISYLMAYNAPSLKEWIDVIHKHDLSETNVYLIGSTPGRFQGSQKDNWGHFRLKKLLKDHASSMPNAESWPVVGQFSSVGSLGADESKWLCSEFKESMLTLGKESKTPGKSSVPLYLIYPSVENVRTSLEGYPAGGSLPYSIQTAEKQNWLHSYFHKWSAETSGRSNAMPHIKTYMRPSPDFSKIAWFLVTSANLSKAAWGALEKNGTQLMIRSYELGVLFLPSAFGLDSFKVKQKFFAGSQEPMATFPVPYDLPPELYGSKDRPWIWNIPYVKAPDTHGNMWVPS
#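 Tdp1 1 nM final; 15 min RT w/ cpd; substrate 15 nM, 5 min; beads 10 ug/ml, 10 min; AlphaScreen read. Neg ctrl: no enzyme.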
# The depositor's hits bear a star; u = inconclusive; x = not tested or not shown; [ ] = another dose, or the depositor's remark. Unless noted, calls follow the shape of the dose curve; as a rule, active = well fitted curve in the direction sought with a large enough effect; inconclusive = small, poorly fitted or top-dose-only effect, or another doubt; inactive = no such curve, though single readings can be large; an effect the other way counts as inactive or inconclusive.
SMILES,TDP1 cell noCPT,miR-21 act,TDP1 cell CPT,uPA generation,TDP1 inh
CCCCCCCn1c(=O)c(C(=O)Nc2cnccn2)c(O)c2ccccc21,0.58µM*,-4%,0.82µM*,-3%,x
COCCN1C(=O)NC(=O)/C(=C\c2ccc(Br)cc2)C1=O,u,-2%,21µM*,-9%,-3%
COc1ccc(CCn2c(O)c(C=Nc3ccc(F)cc3)c(=O)[nH]c2=O)cc1OC,u,-2%,u,19%,0%
COc1ccc(-n2nnnc2C(c2cccs2)N2CCC3(CC2)C(=O)NCN3c2ccccc2)cc1 (stereo unspecified),16µM*,x,u,x,x
COc1ccc(C(c2nnnn2Cc2ccccc2)N2CCC(n3c(=O)[nH]c4ccccc43)CC2)cc1 (stereo unspecified),16µM*,x,18µM*,x,x
Cc1cccc(Cc2cnc(NC(=O)c3ccc4c(c3)CC(c3ccccc3)OC4=O)s2)c1 (stereo unspecified),21µM*,-2%,26µM*,x,7%
CCCCCCCCCC[n+]1cccc([C@@H]2CCCN2C)c1,x,x,x,x,2%
O=C(Cn1c(=O)oc2cc(S(=O)(=O)N3CCCCCC3)ccc21)NCc1ccccc1Cl,7.3µM*,18%,9.2µM*,x,2%
COc1cc2c3cc1Oc1c(OC)c(OC)cc4c1C(Cc1cccc(c1)Oc1ccc(c(O)c1)CC3N(C)CC2)N(C)CC4 (stereo unspecified),0%,x,2%,x,10%[56.1 µM]
COC[C@H]1OC(=O)c2coc3c2[C@@]1(C)C1=C(C3=O)[C@@H]2CCC(=O)[C@@]2(C)C[C@H]1OC(C)=O,1.8µM*,x,0.92µM*,-11%,4%
COC(=O)CC1Oc2ccc(C)cc2-n2cc(-c3ccc(F)cc3)nc21 (stereo unspecified),9.2µM*,0%,18µM*,x,12%
Nc1ccc(N)cc1,-17%,x,-22%,x,17%
O=C(NC(=O)c1c(F)cccc1F)Nc1cc(Cl)c(F)c(Cl)c1F,u,3%,-9%,-22%,7%
CCc1cn(C2CC(O)C(CO)O2)c(=O)[nH]c1=O (stereo unspecified),-28%,x,u,10µM*,0%
CCOc1ccc(NCc2cccn2-c2nnc(N3CCC(C(=O)NCC(C)c4ccccc4)CC3)s2)cc1 (stereo unspecified),8.2µM*,30%,23µM*,x,8%
COc1ccc(CCNC(=O)c2ccc3c(c2)CCN3S(=O)(=O)c2ccc(C)cc2)cc1OC,13µM*,19%,21µM*,x,5%
COc1ccc(Cc2nccc3cc(OC)c(OC)cc23)cc1OC,5.8µM*,11%,8.2µM*,-23%,8%
O=C(O)c1cc(Oc2ccc(C(F)(F)F)cc2Cl)ccc1[N+](=O)[O-],8%,x,0%,10%,25%
[Cd+2].[Cl-].[Cl-],x,x,x,x,3%
CCCCCn1c(NC(=O)c2ccco2)c(C(=O)OCC)c2nc3ccccc3nc21,16µM*,4%,21µM*,-17%,3%
CCOC(=O)C1CCN(/C=C2/C(=O)NC(=O)N(Cc3ccco3)C2=O)CC1,-22%,1%,-12%,1%,40µM*
O=[P+](Cc1ccccc1)Cc1ccccc1,1%,-4%,8%,-2%,-2%
CN(C)CCNC(=O)c1cccn(Cc2cccc(C(F)(F)F)c2)c1=O,u,-10%,23µM*,0%,0%
Cc1cc(C)nc(N2Cc3ccccc3C2=N)n1,23µM*,20%,u,-28%,3%
Cc1ncc(C[n+]2csc(CCOP(=O)(O)O)c2C)c(N)n1,-11%,x,-10%,x,15%
SMILES,TDP1 cell noCPT,miR-21 act,TDP1 cell CPT,uPA generation,TDP1 inh
CCOC(=O)N1CCN(c2ccc(Cl)c(Cl)c2)CC1,13µM*,-1%,u,x,0%
CCOC(=O)c1c(N)n(CCCOC(=O)c2ccco2)c2nc3ccccc3nc12,13µM*,9%,12µM*,-11%,5%
O=C(Cl)/C=C/C(=O)Cl,x,x,x,x,3%
Cc1ccc(CCNC(=O)Cn2nc(C)c3c(C)n(-c4ccc(C)cc4)nc3c2=O)cc1,u,14%,23µM*,x,3%
CCCCCn1c(=O)c(C(=O)Nc2nc(CC(=O)OCC)cs2)c(O)c2ccccc21,4.6µM*,1%,4.1µM*,9%,3%
COc1ccc2cc1Oc1ccc(cc1)CC1c3cc(c(OC)cc3CCN1C)Oc1c(OC)c(OC)cc3c1C(C2)N(C)CC3 (stereo unspecified),3.7µM*,x,3.7µM*,x,15%[56.1 µM]
COc1ccc(C2=CC(c3ccc4c(c3)OCO4)c3c(c4ccccc4oc3=O)O2)cc1OC (stereo unspecified),21µM*,x,15µM*,-12%,x
Cc1onc(-c2ccccc2Cl)c1C(=O)NCc1ccc2c(c1)cc(C)n2C,6.5µM*,3%,u,2%,x
CCCCCCn1c(=O)c(C(=O)Nc2cccc(C)n2)c(O)c2ccccc21,3.7µM*,0%,3.7µM*,1%,x
Cc1nc2ccccc2c(=O)n1-c1c(Cl)cccc1Cl,18µM*,x,23µM*,x,x
Cc1ccc2c(c1)NC(=O)[C@@]1(C)[C@@H](c3ccccc3)[C@H]3COc4ccccc4[C@@H]3N1C2=O,u,x,u,u,1%
CCNC(=O)NC(=O)C(C)OC(=O)c1c(C)nn(Cc2ccccc2)c1Cl (stereo unspecified),6%,-4%,1%,2%,3%
Cc1ccc(-n2nc(C)cc2NC(=O)COc2cc(C)cc3oc(=O)c4c(c23)CCC4)cc1,29µM*,23%,u,x,5%
CCOc1ccc(OCC)c(NC(=O)CN2CCN(c3ccc(C)cc3C)CC2)c1,16µM*,-3%,u,-4%,-7%[56.1 µM]
Cc1c(C(=O)c2cccc3ccccc23)c2cccc3c2n1[C@@H](CN1CCOCC1)CO3,x,x,x,x,9%
C/C(=N\N1CCCCCC1)c1c(O)n(-c2ccccc2C)c(=O)[nH]c1=O,0.13µM*,-2%,-66%,6%,1%
CN1CCN(c2ncnc3ccc(Br)cc23)CC1,u,23%,26µM*,2%,3%
Cc1cc(NC(=O)CCl)no1,18µM*,28%,13µM*,-16%,5%
CC(C)NC(=O)C(C)N1CCN(S(=O)(=O)c2ccc3ccccc3c2)CC1 (stereo unspecified),15µM*,3%,18µM*,-2%,6%
